A selection: hits, their analogues and other compounds. The true share with any hit is near 18%.
TDP1 block – inhibitors of human tyrosyl-DNA phosphodiesterase TDP1. AID 485290. 350,000 tested, 0.28% active. Q9NUW8. recombinant TDP1, AlphaScreen DNA substrate cleavage. Potency, µM (titrated, usually from 130 µM), without a hit: at the top dose activity change, negative = inhibition, hits mostly inhibitors; further: potency means the concentration at half of the fitted maximal effect; nearly all actives have a fitted effect of over 40% in size
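E. coli-derived human Tdp1, 1 nM final. Cpd preinc 15 min RT; substrate 15 nM final, 5 min RT; AS bead mix 10 ug/ml final, 10 min RT. Signal loss = tyrosine-FITC cleavage. No-enzyme wells = max signal.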
DT40 TDP1 CPT – growth inhibition of DT40 Tdp1-/-;hTDP1 cells with camptothecin (screen for TDP1 inhibitors); chicken DT40 Tdp1-/-;hTDP1 cells + 20 nM CPT, ATP luminescence, 48 h; Potency, µM (series often up to 46.2 µM), inactives show at the highest dose activity change, negative = growth inhibition, most hits filed as inhibitors; 420,000 tested, 12% active; further: potency means the concentration at half of the fitted maximal effect; nearly all actives have a fitted effect of over 55% in size
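Chicken DT40 Tdp1-/- cells complemented with human TDP1, 400 cells/well, exposed to compounds plus 20 nM camptothecin for at least 48 h at 37 C; viability read as ATP content by CellTiter-Glo luminescence.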
IL-1B inflam inh – blocks inflammasome-driven IL-1 beta release; THP-1 LPS/ATP IL-1B secretion, AlphaLISA, 16 h; hits give low values; activity change, % at 57.5 µM; 360,000 tested, 4.7% active; in the data active means activity change below about -50%; inconclusive means mostly about -30% to -49%
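THP-1 cells pretreated 1 hr with compounds (up to 57.5 uM final), then stimulated with LPS (250 ng/mL final) plus ATP (1.25 mM final); secreted IL-1B measured by AlphaLISA after 16 hr, decreased signal indicating inhibition.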
DT40 TDP1 no CPT – qHTS for Inhibitors of human tyrosyl-DNA phosphodiesterase 1 (TDP1): qHTS in cells in absence of CPT; 420,000 tested, 15% active; DT40 Tdp1-/- hTDP1 cells, no CPT, ATP luminescence, 48 h; AID 686978, 2013; Potency, µM (top dose mostly 46.2 µM), inactives show top-dose activity change, negative = growth inhibition, hits mostly inhibitors; further: potency means the concentration at half of the fitted maximal effect; nearly all actives have a fitted effect of over 55% in size
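Chicken DT40 Tdp1-/- cells stably complemented with human TDP1 were seeded at 400 cells/well with DMSO in place of 20 nM camptothecin. After compound pinning, cells grew at least 48 hr at 37 °C; viability read by CellTiter-Glo luminescence.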
CtBP-E1A blk – CtBP/E1A binding inhibition | AID 651724 | activity change, % (no concentration beside the values) | AlphaScreen GST-E1A/His-CtBP binding, 1536-well; hits give low values | 340,000 tested, 0.49% active; in the data active means activity change below about -65%; inconclusive means mostly about -30% to -63%
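Steps: dispense buffer (Tris pH 8.0, NaCl 300 mM, TCEP 1 mM, BSA, Tween 20); add 5X protein mix (GST-E1A, His-CtBP, 125 nM each); pin 23 nL compound; 2 h at 37 °C, dark; add 5X beads (50 ug/mL); 1 h; read.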
Six1-Eya2 blk – inhibitors of human Six1/Eya2 interaction. Q15475+O00167. AlphaScreen GST-Six1/His-Eya2 binding, biochemical; hits give low values. activity change, % (test concentration not listed). 360,000 tested, 0.56% active. AID 651725; in the data active means activity change below about -65%; inconclusive means mostly about -30% to -63%
Target sequence (O00167 whole entry, looked up): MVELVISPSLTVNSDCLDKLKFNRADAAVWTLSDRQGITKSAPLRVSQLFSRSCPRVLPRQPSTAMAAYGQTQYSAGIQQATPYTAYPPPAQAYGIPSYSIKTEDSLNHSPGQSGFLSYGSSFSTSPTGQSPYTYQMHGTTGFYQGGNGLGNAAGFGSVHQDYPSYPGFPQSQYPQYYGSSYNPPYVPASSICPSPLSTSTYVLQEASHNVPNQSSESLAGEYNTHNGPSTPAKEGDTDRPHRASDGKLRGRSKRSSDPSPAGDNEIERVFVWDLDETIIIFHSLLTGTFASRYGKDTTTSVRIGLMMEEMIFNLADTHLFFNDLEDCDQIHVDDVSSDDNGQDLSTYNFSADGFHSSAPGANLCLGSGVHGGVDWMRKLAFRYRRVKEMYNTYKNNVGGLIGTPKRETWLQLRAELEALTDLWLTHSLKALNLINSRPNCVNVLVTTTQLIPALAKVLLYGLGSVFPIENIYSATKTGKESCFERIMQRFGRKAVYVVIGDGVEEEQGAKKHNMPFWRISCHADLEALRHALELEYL
Target sequence (Q15475 whole entry, looked up): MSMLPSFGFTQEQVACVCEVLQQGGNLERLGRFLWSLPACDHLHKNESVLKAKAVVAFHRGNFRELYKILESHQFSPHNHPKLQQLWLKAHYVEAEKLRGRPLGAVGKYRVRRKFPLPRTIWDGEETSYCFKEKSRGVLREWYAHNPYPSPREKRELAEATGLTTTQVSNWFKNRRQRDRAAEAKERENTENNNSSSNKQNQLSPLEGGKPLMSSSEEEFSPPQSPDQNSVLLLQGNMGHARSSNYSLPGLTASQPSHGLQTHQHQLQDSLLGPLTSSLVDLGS
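AlphaScreen with GST-Six1 and His-Eya2 (5X mix: 250 nM and 500 nM), glutathione donor and nickel acceptor beads; buffer 50 mM Tris pH 8.0, 300 mM NaCl, 1 mM TCEP; 1 h at 37 C in the dark.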
Numbers without * were called inactive; ? = inconclusive; / = no result shown; [ ] = remark or other dose. Unless noted, the call rests on the fitted dose curve; in most records, active means well fitted curve in the direction sought with a large enough effect; inconclusive means small, poorly fitted or top-dose-only effect, or another doubt; inactive means no such curve, though single readings can be large; an effect the other way counts as inactive or inconclusive. On the % scale 0 is the no-effect control and ±100 the full control effect.

SMILES | TDP1 block | DT40 TDP1 CPT | IL-1B inflam inh | DT40 TDP1 no CPT | CtBP-E1A blk | Six1-Eya2 blk
CSc1ccc(C2C(C#N)=C(N)N(c3ccccc3)C3=C2C(=O)CCC3)cc1 (stereo not given) | 7.0% | -13.3% | -6.0 | -27.9% | -2.9 | -6.2
O=C(CN(c1ccccc1)S(=O)(=O)c1ccccc1)NCCSc1nc2ccccc2s1 | -2.0% | ? | 54.2 | 18.4µM* | -13.4 | 4.9
COC(=O)c1ccc(COc2cccn3c(N(C)C(=O)CCC4CCCC4)c(C)nc23)cc1 | / | 18.4µM* | 15.8 | 20.6µM* | -2.2 | -11.3
O=C(Nc1ccc(F)c(Cl)c1)C1Cc2c(-c3cccc(F)c3)ccnc2O1 (stereo not given) | / | ? | ? | ? | 3.7 | 1.2
CCOC(=O)N1CCc2c(sc3c2c(=O)n(CCc2ccccc2)c(=O)n3Cc2c(F)cccc2Cl)C1 | 6.4% | ? | / | 25.9µM* | / | /
Cc1ccc(C(NC(=O)Cc2cccs2)C(=O)Nc2ccc(C(C)C)cc2)cc1 (stereo not given) | 8.8% | 16.4µM* | / | ? | / | /
C=CCN(c1ccccc1)S(=O)(=O)c1cccc(C(=O)Oc2ccc3c(C)cc(=O)oc3c2)c1 | 5.5% | 12.6% | 34.5 | ? | 1.8 | -8.2
CC(C)(C)C1CCC(OC(=O)C[N+]2(C)CCCC2)CC1 (stereo not given) | 1.2% | 4.11µM* | 8.3 | 5.17µM* | 19.0 | 4.8
C/C(=N/NC(=O)C(O)(c1ccccc1)c1ccccc1)c1ccc([N+](=O)[O-])o1 | -7.9% | 20.6µM* | -3.1 | 20.6µM* | 2.1 | -8.7
Cc1ccccc1CSCCC(=O)NCCC1=CCCCC1 | 0.0% | -1.2% | 5.2 | -0.9% | 2.0 | -21.7
Cc1nnc(NC(=O)CSc2nc3c([nH]c4ccccc43)c(=O)n2-c2ccccc2)s1 | 7.7% | -15.6% | / | -13.8% | / | /
CCCCNC(=O)C1(C)CCCCN1C(=O)c1ccno1 (stereo not given) | / | -4.8% | 8.4 | -0.5% | 7.1 | 2.4
CC(C)N1CCC(N2CCN(Cc3ccc(-c4ccc(Cl)cc4)o3)CC2CCO)CC1 (stereo not given) | / | ? | -69.5* | 18.4µM* | -13.3 | -4.9
COc1ccccc1OCc1ccc(C(=O)Nc2ccc(Cl)cn2)o1 | -6.2% | 9.8% | 0.1 | -11.1% | 3.1 | -1.9
COC(=O)CCN(C(=O)c1ccc(N2CCCCC2)c([N+](=O)[O-])c1)c1ccccn1 | -2.7% | 4.0% | 7.4 | ? | -9.2 | 5.1
COc1ccc(CCNC(=O)c2cnn3ccccc23)c(OC)c1OC | 3.3% | ? | -2.1 | 23.1µM* | 5.2 | 1.6
CN(NC(=O)c1cccc(Cl)c1)c1nc(-c2ccccc2)nnc1C(F)(F)F | 3.9% | 18.4µM* | 19.2 | 11.6µM* | -0.5 | -3.4
COc1ccc(-c2noc(C3CCCN(C(=O)c4ccccc4OC)C3)n2)cc1OC (stereo not given) | 9.5% | ? | -9.5 | ? | -9.8 | -4.5
C[N+](C)(C)c1ccc(/C=N/Nc2nc(Cl)c(C#N)c(Cl)c2Cl)cc1 | 7.9% | ? | 6.8 | 23.1µM* | 8.2 | -8.0
O=C(COC(=O)CNC(=O)c1ccccc1)NC1CCCC1 | 10.1% | 14.7% | 3.1 | -1.0% | 4.3 | -3.1
COc1cccc(-n2c(SCC(=O)Nc3nccs3)nnc2-c2ccoc2C)c1 | 4.9% | ? | -11.8 | -24.3% | -7.2 | -7.9
O=C(c1ccccc1)c1c[nH]cc1-c1ccccc1 | -4.9% | 0.0% | 1.0 | -12.4% | -6.0 | -3.6
CCn1c(C)c(/C=N/Nc2nc3ccccc3s2)c2ccccc21 | 7.7% | 17.8µM* | ? | 17.8µM* | -21.6 | -26.2
COC(=O)/C=C1\N/C(=N\c2nc(C)cc(C)n2)N(c2ccccc2)C1=O | -1.3% | 1.6% | -20.6 | 1.1% | 2.7 | -12.9
Cc1ccc(-c2cc3nc(C)cc(N4CCN(C(=O)c5ccoc5)CC4)n3n2)cc1 | / | ? | -19.7 | 18.4µM* | 4.9 | 7.9
SMILES | TDP1 block | DT40 TDP1 CPT | IL-1B inflam inh | DT40 TDP1 no CPT | CtBP-E1A blk | Six1-Eya2 blk
O=C(COc1ccccc1)NCC(=O)N/N=C/c1ccc(O)cc1O | 3.8% | ? | 119.9 | 16.4µM* | -91.5* | -79.7*
CCC(CC)Nc1ccc(C(CC(N)=O)NC(=O)c2ccccc2)cc1[N+](=O)[O-] (stereo not given) | / | 16.4µM* | -1.9 | 14.6µM* | / | -17.0
NC(=O)Cn1cc(C(=O)c2cccs2)c2ccccc21 | -1.0% | 8.9% | 18.2 | 3.4% | -6.8 | -2.6
O=C(c1ccco1)N1CCC(N2CCN(c3ccccc3)CC2)CC1 | -3.1% | -9.2% | 2.1 | -4.8% | / | 4.8
O=C(NCCOC(=O)c1ccc([N+](=O)[O-])cc1)c1cccnc1 | 0.0% | -9.2% | 44.9 | -7.4% | 0.5 | -2.7
O=C(NNC(=O)c1ccccc1-c1ccccc1C(=O)O)c1cccc([N+](=O)[O-])c1 | 2.8% | 18.5% | 9.8 | -6.6% | 1.0 | 0.1
Cc1c(-n2c(SCC(C)C)nc3ccccc3c2=O)c(=O)n(-c2ccccc2)n1C | 0.0% | ? | -13.2 | ? | -19.5 | -10.4
COc1cccc(C2=NOC(C(=O)NCc3cccs3)C2)c1 (stereo not given) | 0.9% | 20.6µM* | 14.6 | 14.6µM* | 3.3 | 7.9
O=C1Nc2ccccc2SC1c1ccccc1 (stereo not given) | / | -5.4% | -15.2 | -17.5% | / | -2.2
COc1ccc(N2CCN(C(=O)c3cc(C)oc3C)CC2)cc1 | 5.9% | -13.2% | 0.5 | -13.6% | -10.5 | -9.2
S=C(NNc1ccnc2cc(Cl)ccc12)Nc1ccccc1Cl | 2.7% | 4.11µM* | -90.8* | 2.59µM* | -16.1 | -28.0
CC(=O)Nc1ccc(NC(=O)C2Cc3c(-c4ccc5c(c4)OCO5)ccnc3O2)cc1 (stereo not given) | / | -7.2% | -1.6 | -5.7% | -3.9 | -2.2
CCCCS/C(=C(/C#N)C(N)=O)c1cc2c([nH]1)CCCC2 | 13.5% | 20.6µM* | -66.2* | ? | -7.2 | -12.8
Cc1ccc(-c2ccc(CN3C(C(C)C)C(=O)N(Cc4cn(CCC5OCCO5)nn4)CCS3(=O)=O)cc2)c(C)c1 (stereo not given) | / | 9.2µM* | ? | 18.4µM* | -10.1 | -2.6
O=C(CSC1=NNC(c2ccccn2)S1)Nc1ccc(C(F)(F)F)cc1 (stereo not given) | / | 4.11µM* | 152.7 | 3.66µM* | -95.2* | -90.7*
CCCSC1=N/C(=C\C=C\c2ccco2)C(=O)S1 | / | 25.9µM* | -6.9 | 18.4µM* | -12.0 | ?
Cc1nn(-c2cccc(Cl)c2)c2nc(C(F)(F)F)[nH]c(=O)c12 | 5.4% | ? | 2.8 | 29.1µM* | ? | ?
CCOc1ccc(NC(=O)CSc2nnc3scc(-c4ccccc4)n23)cc1 | / | -23.3% | / | ? | / | /
